This passage reports AC50 and activity, negative = inhibition results from PubChem BioAssay AID1851 (National Center for Advancing Translational Sciences (NCATS), 2009).

Each structure is given as a SMILES string. About 5,700 (36%) of roughly 16,000 compounds were called active. Another 24% or so got no clear call; they are omitted. Some of the results follow. Unmarked numbers belong to inactive results. The call rests on the fitted dose curve; in most records, active means well fitted curve in the direction sought with a large enough effect; inconclusive means small, poorly fitted or top-dose-only effect, or effect the other way; inactive means no such curve, though single readings can be large or run the other way. Square brackets hold non-standard residues; d marks the D form. Peptide text beside a SMILES is read from it.
On the % scale 0 is the no-effect control and ±100 the full control effect.

Sequence of Cytochrome P450 1A2 (Homo sapiens) (P05177 whole entry, looked up): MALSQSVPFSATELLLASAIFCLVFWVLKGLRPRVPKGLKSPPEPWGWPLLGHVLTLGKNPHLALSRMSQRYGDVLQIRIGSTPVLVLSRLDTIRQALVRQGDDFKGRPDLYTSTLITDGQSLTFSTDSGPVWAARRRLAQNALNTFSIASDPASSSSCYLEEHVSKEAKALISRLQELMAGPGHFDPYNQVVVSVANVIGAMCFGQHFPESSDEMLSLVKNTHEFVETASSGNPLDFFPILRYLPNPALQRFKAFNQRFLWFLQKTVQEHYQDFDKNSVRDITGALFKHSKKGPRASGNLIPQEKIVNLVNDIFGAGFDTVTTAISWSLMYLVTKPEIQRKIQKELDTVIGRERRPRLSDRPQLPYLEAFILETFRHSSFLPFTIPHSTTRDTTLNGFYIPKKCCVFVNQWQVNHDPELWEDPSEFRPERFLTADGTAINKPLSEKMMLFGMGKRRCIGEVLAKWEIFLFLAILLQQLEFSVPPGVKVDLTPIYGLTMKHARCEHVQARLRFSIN

The assay concerns the target Cytochrome P450 1A2 (Homo sapiens) (UniProt P05177). The assay is described as follows: Cytochrome panel assay with activity outcomes. The settings on record: recombinant CYP, pro-luciferin dealkylation, luminescence, p450-cyp1a2; series mostly up to 57.1 µM.
Regarding `Oc1c(Br)cc(Br)cc1CN(Cc1cc(Br)cc(Br)c1O)C1CCCCC1`, the AC50 (in general, the concentration giving half of the maximal activity seen) is 3160 nM (active).
As for `O=C(NC1CCCCCC1)c1cccs1`, the AC50 is 5010 nM (active).
Consider `O=C(/C=C/c1cc2c(cc1Br)OCO2)NCc1ccc(Cl)cc1`, for which the AC50 is 1580 nM (active).
Regarding `Cn1c([N+](=O)[O-])cnc1CN1CCN(CCO)CC1`, the activity, negative = inhibition was 9.16% [at 2.29 µM].
As for `OC1(c2ccc(OC(F)F)cc2)CSC(=Nc2cccnc2)N1C1CC1` (configuration not stated), the AC50 was 1120 nM (active).
Take `C#CCCCO/N=C1/[C@H]2O[C@@H]2[C@@H](O)[C@H]2[C@H]1CCn1c(=O)n(Cc3cc4c(cc3Cl)OCO4)c(=O)n12`: the activity, negative = inhibition is 1.39% [at 11.4 µM].
Turning to `CCOC(=O)c1cccc2c1-c1ccccc1/C2=N/O`, the AC50 is 1580 nM (active).
On to `C[C@H](NC[C@H](O)CP(=O)(O)Cc1ccccc1)c1ccc(Cl)c(Cl)c1`, for which the AC50 entry was “inactive”.
The same measure, in the same setting: the same measure for `O=C(Nc1ccc([N+](=O)[O-])cc1Cl)c1cc(Cl)ccc1O`: 1260 nM (active).
Regarding `CSc1nc(C)c2c(n1)N(c1ccc(C(F)(F)F)cc1)CC2`, the AC50 was 316 nM (active).
Same read-out and setting: then `CC(=O)NCCc1c(Cc2ccccc2)[nH]c2ccccc12`, with 12600 nM (active); and `Cc1ccccc1C(=O)NC(=S)NCC(=O)c1ccccc1`, with 10000 nM (active).
Regarding `CO[C@@H]1/C=C\O[C@@]2(C)Oc3c(C)c(O)c4c(c3C2=O)C(=N[C@H]2CC[C@H](O)O[C@@H]2C)C=C(NC(=O)/C(C)=C\C(=O)[C@@H]2C[C@@H]2[C@@H](O)[C@H](C)[C@@H](O)[C@H](C)[C@H](OC(C)=O)[C@@H]1C)C4=O`, the activity, negative = inhibition is -9.54% [at 11.4 µM].
Take `CCOC(=O)c1c(C)n(C)c2ccc(OC)c(NC(=O)CN3CCCCC3)c12`: the AC50 is 15800 nM (active).
As for `COc1ccc2cc1Oc1ccc(cc1)C[C@@H]1c3c(cc(OC)c4c3Oc3cc5c(cc3O4)CCN[C@H]5C2)CCN1C`, the activity, negative = inhibition is -14.6% [at 11.4 µM].
In the case of `O=C1CCCc2ccccc2N1Cc1ccccc1Cl`, the AC50 was 14100 nM (active).
In the case of `COc1ccccc1N1CCN(CCCNc2cc(=O)n(C)c(=O)n2C)CC1`, the AC50 result was “inactive”.
On the same count and under the same terms, then `Cc1cc(C)c(C#N)c(Oc2ccc(F)cc2)n1`, with 2510 nM (active); and `CCNc1ncc2nc(-c3ccc(F)cc3)c(=O)n(C)c2n1`, with 501 nM (active); and `COC(=O)Cn1c(=O)c2c(nc(Br)n2Cc2ccccc2Cl)n(C)c1=O`, with “inactive”.
The same measure, in the same setting: the same measure for `CS(=O)(=O)N1CCC[C@@]2(CCN(C(=O)Nc3ccccc3)C2)C1`: “inactive”; for `CCn1c2ccccc2c2nnc(NCCCO)nc21`: 1580 nM (active).
Regarding `COc1ccc(O[C@H]2C=C[C@@H](c3ccccc3)O[C@H]2COC(=O)CC/C(C)=N/OCC[C@@H]2C=C[C@H](OC(C)=O)[C@H](COC(C)=O)O2)cc1`, the activity, negative = inhibition is -2.16% [at 11.4 µM].
With `Cc1ccc(C(=O)N/C(=C/C=C/c2ccccc2)C(=O)NCc2ccco2)cc1`, the AC50 result was “inactive”.
For `O=C(CCNS(=O)(=O)c1cccs1)N1CCc2ccccc2C1`, the AC50 was 15800 nM (active).
For `C[C@@H](C(=O)O)[C@H]1C[C@]1(C)[C@H](NC(=O)OCc1ccccc1)c1ccccc1`, the AC50 result was “inactive”.
Regarding `CCCNC(=O)OC[C@H]1O[C@@H](CCO/N=C2/[C@H]3O[C@@H]3[C@@H](O)[C@H]3[C@H]2CCn2c(=O)n(-c4ccccc4)c(=O)n23)C=C[C@@H]1Oc1ccc(OC)cc1`, the activity, negative = inhibition was -12.7% [at 11.4 µM].
As for `COc1ccc(C(C(=O)NC2CCCCC2)N(C(=O)c2sc(C)nc2C)c2ccc(C(C)=O)cc2)cc1` (configuration not stated), the AC50 entry was “inactive”.
Consider `O=C(N/N=C/c1ccccn1)c1ccco1`, for which the AC50 was 15800 nM (active).
Consider `Cc1noc2ncnc(Oc3ccc4ccccc4c3)c12`, for which the AC50 was 8910 nM (active).
Regarding `CN(C)c1ccc(-c2cncnc2N(C)Cc2ccco2)cc1`, the AC50 is 631 nM (active).
Consider `O=S(=O)(Nc1ccc(Cc2ccncc2)cc1)c1cccs1`, for which the concentration at half-maximal activity (AC50) was 126 nM (active).
Turning to `O=C(O)c1nn(-c2ccccc2)nc1-c1nn(-c2ccccc2)nc1C(=O)O`, the AC50 result was “inactive”.
Consider `CC(=O)c1cn(CCCCCCCCCCn2cc(C(C)=O)c(=O)[nH]c2=O)c(=O)[nH]c1=O`, for which the AC50 entry is “inactive”.
Regarding `COc1ccc(C(=O)NC(=S)NC(C)(C)C)cc1Br`, the AC50 was 562 nM (active).
As to `N#C/C(=C\Nc1ccccn1)C(=O)C1CC1`, the AC50 is 1260 nM (active).
For the compound `COC(=O)c1cc(C(=O)c2ccc(Cl)cc2Cl)cn1C`, the AC50 is 2510 nM (active).
Same read-out and setting: then `Cc1cccc(C)c1NC(=O)CSc1nc(C)c(CC(=O)c2ccc(Br)cc2)c(C)c1C#N`, with “inactive”.
As for `O=C1Nc2ccccc2C1=Nc1ccc(S(=O)(=O)Nc2nccs2)cc1`, the activity, negative = inhibition is -18.2% [at 11.4 µM].
In the case of `CC(C)=CCC/C(C)=C/CO/N=C1/[C@H]2O[C@@H]2[C@@H](O)[C@H]2[C@H]1CCn1c(=O)n(-c3ccccc3)c(=O)n12`, the activity, negative = inhibition is 3.05% [at 11.4 µM].
Turning to `COc1cccc(-c2nc(NCc3cccnc3)c3ccccc3n2)c1`, the AC50 was 158 nM (active).
Still for that read-out and setting: then `COc1cc(O)oc1C=Nc1ccc(C(F)(F)F)cc1`, with 501 nM (active).
Consider `CC(C)/C(=N/[N+](C)(C)C)c1ccccc1`, for which the activity, negative = inhibition is -16.2% [at 2.29 µM].
With `CCC(=O)NC(=S)Nc1ccc(S(=O)(=O)NC(C)=O)cc1`, the AC50 entry was “inactive”.
On to `O=C(O)c1ccc(Sc2nnnn2-c2ccccc2)c([N+](=O)[O-])c1`, for which the AC50 result is “inactive”.
Same read-out and setting: the same measure for `FC(F)(F)c1ccccc1-c1nccc(NCc2ccccc2)n1`: 12600 nM (active); for `CCOC(=O)c1c(C)nc2c(c1-c1ccccc1)C(=O)CCC2`: 282 nM (active).
Regarding `O=C(c1ccc(CN2CCc3ccccc3C2)cc1)N1CCc2ccccc2C1`, the AC50 result was “inactive”.
On the same count and under the same terms, then `Nc1nc2n[nH]nc2c(=O)[nH]1`, with “inactive”; and `COc1ccc(-n2c(=O)c(C)nc3cnc(OC)nc32)cc1`, with “inactive”; and `CCNc1ncc2nc(CCc3ccccc3)c(=O)n(CCOC)c2n1`, with 2000 nM (active).
Turning to `COC(=O)C/C=C\[C@@H](C)[C@@H](/C=N\OC[C@@H]1O[C@H](c2ccccc2)C=C[C@@H]1Oc1ccc(OC)cc1)OC`, the activity, negative = inhibition is 10.1% [at 11.4 µM].
`Cc1ccc(CNC(=O)COC(=O)c2cnccn2)cc1`: the AC50 is 10000 nM (active).
On to `Cc1ccc(S(=O)(=O)N(CC(=O)N/N=C/c2ccc(F)cc2)c2cccc3cccnc23)cc1`, for which the AC50 entry is “inactive”.
On to `COC(=O)N1CCC2(CCCN(Cc3nccs3)C2)CC1`, for which the AC50 entry is “inactive”.
With `COc1ccc(N(CC(=O)NCc2cccc(OC)c2)S(=O)(=O)c2c(C)noc2C)cc1`, the AC50 result was “inactive”.
`CCC/C=C(\CCC)C(NP(=O)(c1ccccc1)c1ccccc1)c1ccc(C(F)(F)F)cc1` (configuration not stated): the AC50 result is “inactive”.
With `Cc1cc(N2C(=O)C(O)=C(C(=O)c3cccs3)C2c2cccc(O)c2)no1` (configuration not stated), the AC50 result is “inactive”.
In the case of `CNc1nc(-c2ccccc2OC)nc2ccccc12`, the half-maximal activity concentration (AC50) was 398 nM (active).
In the case of `O=C(Nc1ccc(Cl)cc1)OCc1cc(-c2ccccc2Cl)on1`, the AC50 is 447 nM (active).
With `COc1ccc(OC)c2c(=S)c3ccccc3[nH]c12`, the AC50 is 63.1 nM (active).
With `N[C@H](CO)C(=O)NCC(=O)O` (H-[dS]-Gly-OH), the activity, negative = inhibition was 3.56% [at 2.29 µM].
Turning to `Cc1cc(CNC(=O)[C@@H]2C[C@H]2[C@@H](NP(=O)(c2ccccc2)c2ccccc2)c2ccccc2)nn1C`, the AC50 result is “inactive”.
`Cc1cccc(-c2nnc(SCc3ccccc3)o2)c1`: the AC50 is 14100 nM (active).
Regarding `C=CCNc1oc(/C=C/c2ccccc2)nc1C#N`, the AC50 was 3550 nM (active).
Take `O=S(=O)(c1ccccc1)N1N=C(c2cccs2)CC1c1ccc(Br)cc1` (configuration not stated): the AC50 entry is “inactive”.
Take `CCCCNC(=O)NS(=O)(=O)c1ccc(C(=O)OC(C)C)o1`: the AC50 result was “inactive”.
Take `COc1ccc(Oc2ncc3nc(-c4cccc(C#N)c4)c(=O)n(Cc4cccc(OC)c4)c3n2)cc1`: the AC50 result was “inactive”.
For `Oc1c([C@H](Nc2ccccn2)c2ccccc2)ccc2cccnc12`, the activity, negative = inhibition is -21.9% [at 2.29 µM].
For `CN(C)Cc1ccccc1-c1nc(NCc2ccccc2)c2ccccc2n1`, the AC50 is 1260 nM (active).
With `COc1ccc2[nH]c3cc4c(=O)c5cc(OC)ccc5[nH]c4cc3c(=O)c2c1`, the activity, negative = inhibition was -6.02% [at 2.29 µM].
Regarding `CN(C)Cc1ccccc1-c1nc(N(C)C)c2ccccc2n1`, the AC50 is 1260 nM (active).
For `NC/C=C\C(=O)O`, the AC50 entry is “inactive”.
In the case of `Fc1ccc(CSc2nnc(-c3cc4c(s3)-c3ccccc3CC4)o2)cc1`, the AC50 was 2240 nM (active).
On to `CN1CCN(c2ncnc3ccc(-c4cccc(C#N)c4)cc23)CC1`, for which the AC50 is 1260 nM (active).
Still for that read-out and setting: then `CCOC(=O)c1cc(-c2ccccc2)sc1NC(=O)C(C)(C)C`, with “inactive”.
For `CC[C@@H]1OC(=O)[C@H](C)[C@H](O[C@@H]2C[C@](C)(OC)[C@H](O)[C@H](C)O2)[C@H](C)[C@H](O[C@@H]2O[C@@H](C)C[C@@H](N(C)C)[C@@H]2O)[C@](C)(O)C[C@H](C)[C@@H]2N[C@H](COCCOC)O[C@H]([C@@H]2C)[C@]1(C)O`, the AC50 entry was “inactive”.
`COC(=O)CCCC(=O)O`: the activity, negative = inhibition is -7.34% [at 2.29 µM].
`Cc1ccc(S(=O)(=O)N[C@H](C(=O)O)C(C)C)cc1`: the activity, negative = inhibition is -11% [at 11.4 µM].
With `CNc1nc(-c2ccccc2CN(C)C)nc2ccccc12`, the half-maximal activity concentration (AC50) is 3160 nM (active).
For the compound `N#CCCn1c(=O)c(-c2ccc(F)cc2)nc2cnc(OCc3ccccc3)nc21`, the AC50 is 1580 nM (active).
As to `COc1ccc(C(NC(=O)c2ccc(-c3ccccc3)cc2)c2ccccc2)cc1` (configuration not stated), the AC50 entry is “inactive”.
Take `Cc1cc(NC(=O)CCC(=O)N(CC2CCCO2)C(C(=O)NC2CCCC2)c2cccnc2)no1` (configuration not stated): the AC50 entry is “inactive”.
Consider `COC(=O)[C@@H]1CC[C@H](C)[C@@H](c2ccc(C)cc2)N1C(=O)c1ccc(/C=N\OC[C@@H](O)COCc2ccco2)cc1`, for which the activity, negative = inhibition was -1.66% [at 11.4 µM].
With `CC(C)c1cccc2nc3c(c([Si](C)(C)C)c12)Cn1c-3cccc1=O`, the AC50 was 15800 nM (active).
`CC(=O)Nc1ccc2nc(C3CCCCC3)[nH]c2c1`: the AC50 result was “inactive”.
Same read-out and setting: then `N#Cc1cccc(-c2ccc3ncnc(N4CCNCC4)c3c2)c1`, with 631 nM (active); and `CCCn1nc(NC(=O)CC(C)C)c2cc3ccccc3nc21`, with 1580 nM (active).
On to `Cc1ccccc1-c1nc(-n2ccnc2)c2ccccc2n1`, for which the AC50 is 316 nM (active).
On to `COc1ncc2nc(-c3ccc(F)cc3)c(=O)n(C)c2n1`, for which the AC50 was 501 nM (active).
As to `COc1cccc2c1C(=O)c1c(O)c3c(c(O)c1C2=O)C[C@@](O)(C(=O)CO)C[C@H]3O[C@H]1C[C@@H](N)[C@H](O)[C@@H](C)O1.[W]`, the activity, negative = inhibition is -11.9% [at 11.4 µM].
As to `O=C(O)CSc1ncccc1[N+](=O)[O-]`, the activity, negative = inhibition is 2.52% [at 11.4 µM].
